# Test results: the supplement of paper PMC6555819
# System: PPARg:RXRa (NR concentration 180 nM, RXRa partner concentration 90 nM)
# Assay: PBM binding z-score (relative to random genomic background probes); higher = stronger binding; sequences stand for … in GC…GCGATTGACAGCGTAGAATGAAGG
# Outline: (§1)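 Ligand-free nuclear receptor dimers were applied to custom Agilent 4×180K protein-binding microarrays whose double-stranded probes carried direct-repeat seeds, single-nucleotide variants, half-site ablations and random human genomic background sequences in 34-nt variable regions. Incubation lasted 1 h. Binding z-scores were computed against the random background probes from regression-normalized fluorescence.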
row,Sequence,PBM binding z-score
1,TATACAGGGTCAAAGGCCCGAGTACGAATGTCGA,6.14
2,TCTTGTAGCTCAAGCAGGTTAAGAAAGCCTGAGT,-0.708
3,TCTTGTGGATCAAAGGTTAAGAAAGCCGAAGCCT,7.94
4,TCTTGTAGTTCAAGCAGGTTAAGAAAGCCTGAGT,-0.535
5,CCTACTGGGCCAAAGGTCACTGATTCCAATGCTC,12.2
6,TCTGCAAGGTCAACGATGGTCAGCTAATCTGCTA,4.78
7,GCAGACAGGTGAAACGAAGGTAACTCAGGGTGGC,0.836
8,ATCGAAAGCTCGAAGGTGAGTATACCCACCCGAA,0.476
9,CATACAGGGTCAGCAAGGCCAGAGTAGGGACGGC,3.47
10,TCATATCGGTAAAGGTGAAAGTCGAACGATATGA,1.89
11,CCTTACGGGTCACTGACAGGCTATAGCATTTGGA,3.88
12,GTACCAAGCTGAATAGGTCGTTGATGAGTAGGCG,0.271
13,CCTGGTAGGTCAATGGTCAGCTAAAGCAGCTCGC,6.52
14,CGTCCAAGGTGAGCAGGTCAGTGAAAGCGACGTG,0.537
15,TCATATAGGTAAACGTGAAAGTCGAACGATATGA,1.44
16,TCGAGTGGGTTAGTCGGGGCATTCAGCCAACATA,-0.439
17,AGAATGAGGTTGTTAAGATCAGGGAATTGCGGTC,0.171
18,CTCGAAAGGTCGGTTAAGGTGAGTATACGGATAA,0.591
19,CGTAGTTGGTCAAGGTCACACACGCTATAGGTAC,3.4
20,CCTGCTAGGTCAATGGTGAGCTAAAGCAGCTCGC,2.46

row,Sequence,PBM binding z-score
1,CCTTACGTGTCAAGGTTATAGCACGGGTGGTACG,0.992
2,CAAACTAGGTCAAGAGGTCAAAGTCCGCTTCCCG,9.95
3,TAGCCTTGGTCAGATCGGGCCAGTATACGCTATA,-0.0905
4,CCAGACAGGTGAAAGGGAACTCAGTCTGGTACGC,2.51
5,TCGAGTAGGTTACCAATGGGGCAGTCAGCTTTCT,0.211
6,TCTCGTAGATCAGCAGGTTAAGAAAGCTGGCCAA,-0.691
7,CGTCCAAGGCCAGAGAGGTCAGTGAATGCCGAGT,0.0517
8,CCAGACAGGTGCGAAGGTAACTCAGCCTCGATTA,0.0695
9,CCTATTGGGCCAAAAAGGTCATTGATGCCGATAA,2.25
10,CGTCCAAGGTCAAGGTCATTGAAAGAGACTCGAA,6.59
11,ATCTCTAGGTAAAGATAGTTAAGTGAATGCAAAT,0.771
12,TCGTGTAGATCAAAGGTTAAGAAAGCCGAAGCCT,5.73
13,ACAGACAGATGATGAAGGTAACTCAGGCTATCAT,0.719
14,AGAATGAGGGCAATGAGTTGATAGCACGGGTGGC,1.79
15,CCTACTGGGCCACGAAAGGTCATTTATTCAGTGA,4.58
16,ACTTACGGGTCAACGAGGTTATAGAACGCGTATA,5.23
17,TAGCCTAGGTCATTCAGGGGCCAGTATAGAAAGC,1.97
18,GCTTACGGGTCAAAGGTTATAGCTTGAATAGAAT,11.3
19,CGAACTAGGTCATGGACAGTGAATCTCCGCACGC,7.41
20,CAAACTAGGTCAAAGGTCTAAGTCGAGCCAACCA,12

# System: PPARg:RXRa 270nM:90nM, anti-RXR (NR concentration 270 nM, RXRa partner concentration 90 nM)
# Assay: as above
# Outline: as §1
row,Sequence,PBM binding z-score
1,TATACAGGGTCAAAGGCCCGAGTACGAATGTCGA,6.28
2,TCTTGTAGCTCAAGCAGGTTAAGAAAGCCTGAGT,0.77
3,TCTTGTGGATCAAAGGTTAAGAAAGCCGAAGCCT,7.64
4,TCTTGTAGTTCAAGCAGGTTAAGAAAGCCTGAGT,1.65
5,CCTACTGGGCCAAAGGTCACTGATTCCAATGCTC,10.6
6,TCTGCAAGGTCAACGATGGTCAGCTAATCTGCTA,4.95
7,GCAGACAGGTGAAACGAAGGTAACTCAGGGTGGC,0.16
8,ATCGAAAGCTCGAAGGTGAGTATACCCACCCGAA,-0.226
9,CATACAGGGTCAGCAAGGCCAGAGTAGGGACGGC,3.27
10,TCATATCGGTAAAGGTGAAAGTCGAACGATATGA,3.12
11,CCTTACGGGTCACTGACAGGCTATAGCATTTGGA,4.36
12,GTACCAAGCTGAATAGGTCGTTGATGAGTAGGCG,0.0324
13,CCTGGTAGGTCAATGGTCAGCTAAAGCAGCTCGC,6.4
14,CGTCCAAGGTGAGCAGGTCAGTGAAAGCGACGTG,1.08
15,TCATATAGGTAAACGTGAAAGTCGAACGATATGA,2.44
16,TCGAGTGGGTTAGTCGGGGCATTCAGCCAACATA,0.869
17,AGAATGAGGTTGTTAAGATCAGGGAATTGCGGTC,0.206
18,CTCGAAAGGTCGGTTAAGGTGAGTATACGGATAA,1.48
19,CGTAGTTGGTCAAGGTCACACACGCTATAGGTAC,3.54
20,CCTGCTAGGTCAATGGTGAGCTAAAGCAGCTCGC,2.99

row,Sequence,PBM binding z-score
1,CCTTACGTGTCAAGGTTATAGCACGGGTGGTACG,0.8
2,CAAACTAGGTCAAGAGGTCAAAGTCCGCTTCCCG,8.33
3,TAGCCTTGGTCAGATCGGGCCAGTATACGCTATA,-0.29
4,CCAGACAGGTGAAAGGGAACTCAGTCTGGTACGC,3.24
5,TCGAGTAGGTTACCAATGGGGCAGTCAGCTTTCT,1.04
6,TCTCGTAGATCAGCAGGTTAAGAAAGCTGGCCAA,1.22
7,CGTCCAAGGCCAGAGAGGTCAGTGAATGCCGAGT,0.653
8,CCAGACAGGTGCGAAGGTAACTCAGCCTCGATTA,-0.0964
9,CCTATTGGGCCAAAAAGGTCATTGATGCCGATAA,3.39
10,CGTCCAAGGTCAAGGTCATTGAAAGAGACTCGAA,6.7
11,ATCTCTAGGTAAAGATAGTTAAGTGAATGCAAAT,0.421
12,TCGTGTAGATCAAAGGTTAAGAAAGCCGAAGCCT,6.47
13,ACAGACAGATGATGAAGGTAACTCAGGCTATCAT,-0.0905
14,AGAATGAGGGCAATGAGTTGATAGCACGGGTGGC,1.42
15,CCTACTGGGCCACGAAAGGTCATTTATTCAGTGA,4.66
16,ACTTACGGGTCAACGAGGTTATAGAACGCGTATA,5.55
17,TAGCCTAGGTCATTCAGGGGCCAGTATAGAAAGC,2.59
18,GCTTACGGGTCAAAGGTTATAGCTTGAATAGAAT,9.06
19,CGAACTAGGTCATGGACAGTGAATCTCCGCACGC,6.4
20,CAAACTAGGTCAAAGGTCTAAGTCGAGCCAACCA,10
